MITF primary: blocks human microphthalmia-associated transcription factor; O75030; AlphaScreen MITF homodimerization, bead proximity signal; inhibition, % at 2.6 µM; hit rate 0.91% among 650,000; in the data active = inhibition above about 50%;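 also: 0% = vehicle wells with protein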
TEAD-YAP inh: TEAD-YAP interaction inhibition | inhibition, % at 9.12 µM | hit rate 1.4% among 640,000 | HEK-TIYL cells, TEAD-Gal4/YAP UAS-luciferase luminescence | AID 1259422; in the data active = inhibition above about 32%;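 also: 0% = median of test compound wells and 100% = reference inhibitor wells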
FBW7 activator: human FBW7 E3 ligase activation, primary screen. AlphaScreen FBW7–phospho-cyclin E peptide binding, activator screen. hit rate 0.13% among 650,000. Q969H0. normalized activity (activation), % at 26.1 µM; in the data active = normalized activity above about 1.9%;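 also: purified mutant Fbw7 with reduced substrate affinity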
Target sequence (Q969H0 whole entry, looked up): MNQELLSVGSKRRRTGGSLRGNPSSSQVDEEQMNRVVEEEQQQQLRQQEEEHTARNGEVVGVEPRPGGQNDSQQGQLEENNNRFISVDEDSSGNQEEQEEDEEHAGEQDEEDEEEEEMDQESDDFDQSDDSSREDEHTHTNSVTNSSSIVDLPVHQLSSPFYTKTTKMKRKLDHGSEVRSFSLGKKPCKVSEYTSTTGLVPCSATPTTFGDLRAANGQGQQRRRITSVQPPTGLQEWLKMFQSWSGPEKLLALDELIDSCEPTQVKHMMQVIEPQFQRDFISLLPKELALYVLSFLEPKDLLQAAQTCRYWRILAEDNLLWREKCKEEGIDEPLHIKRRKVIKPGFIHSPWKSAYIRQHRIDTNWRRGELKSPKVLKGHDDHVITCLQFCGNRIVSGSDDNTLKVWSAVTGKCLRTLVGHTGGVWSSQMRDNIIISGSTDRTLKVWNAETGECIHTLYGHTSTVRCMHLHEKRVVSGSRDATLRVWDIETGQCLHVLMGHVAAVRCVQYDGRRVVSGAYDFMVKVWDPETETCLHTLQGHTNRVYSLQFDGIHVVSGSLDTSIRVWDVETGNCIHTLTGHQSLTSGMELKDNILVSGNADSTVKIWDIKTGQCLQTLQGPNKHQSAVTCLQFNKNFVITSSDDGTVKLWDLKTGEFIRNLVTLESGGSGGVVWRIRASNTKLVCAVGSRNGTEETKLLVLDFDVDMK
GPR151 activ: human GPR151 activation; Q8TDV0; hit rate 1% among 650,000; activation, % at 11.2 µM; PathHunter beta-arrestin GPR151 cells, luminescence; in the data active = activation above about 4.9%;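 also: 0% = median of compound wells and 100% = cells with positive control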
MITF inh conf: human MITF inhibition, confirmation; shares compounds with MITF primary; AlphaScreen MITF homodimerization, biotin/His-MITF beads; inhibition, % at 2.6 µM; hit rate 16% among 4,700;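 active = inhibition above a cutoff derived from the DMSO control wells, cut at about 28% in these data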;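 also: 0% = MITF dimer wells with DMSO only; inhibitors lower the bead chemiluminescence by keeping MITF from dimerizing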
AlphaScreen intf2: AlphaScreen optical interference, counter-screen | shares compounds with MITF primary | LysRS AlphaScreen counterscreen, signal interference, triplicate | inhibition, % at 2.6 µM | hit rate 7.6% among 4,700;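 active = inhibition above a cutoff derived from the DMSO control wells, cut at about 30% in these data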
* marks the source's active call; other numbers are inactive results. The list is not random: actives were taken first. Their share in the collection is about 3.4%.

Results for COc1ccccc1C1(O)CC2CCC(C1)N2C(=O)c1cccnc1 (stereo unspecified) ?
MITF primary: 73.0*; TEAD-YAP inh: 10.1; FBW7 activator: 0.0; GPR151 activ: -0.5; MITF inh conf: 7.8; AlphaScreen intf2: 16.3

Results for CC(C)(C)C(=O)NCCNc1ccc(Cl)cc1[N+](=O)[O-] ?
MITF primary: 86.9*; TEAD-YAP inh: -1.3; FBW7 activator: 0.0; GPR151 activ: 3.5; MITF inh conf: -3.8; AlphaScreen intf2: -2.7

How did CCCC1=C(C(=O)OCC)C(c2ccc(OC)c(OC)c2OC)n2ncnc2N1 (stereo unspecified) do in these assays?
MITF primary: -6.7; TEAD-YAP inh: -0.1; FBW7 activator: -0.2; GPR151 activ: -0.8

Results for COc1ccc(S(=O)(=O)N(CCc2ccccc2)CC(=O)Nc2ccc(C)c(C)c2)cc1 ?
MITF primary: -9.0; TEAD-YAP inh: -0.3; FBW7 activator: -0.2; GPR151 activ: -0.2

Results for COc1ccc(CCCC(=O)N/N=C/c2cccc(O)c2O)cc1C ?
MITF primary: -3.6; TEAD-YAP inh: -13.2; FBW7 activator: -0.2; GPR151 activ: 0.3

What do the screens show for `COc1ccc(-c2nc(C(N)=O)c3[nH]c(=O)n(-c4ccc(F)cc4)c3n2)cc1OC`?
MITF primary: 1.2; TEAD-YAP inh: 8.4; FBW7 activator: 0.2; GPR151 activ: -2.0

Results for FC(F)(F)c1ccccc1CN1CCN(Cc2ccccn2)CC1 ?
MITF primary: 78.4*; TEAD-YAP inh: 2.1; FBW7 activator: 0.1; GPR151 activ: 2.9; MITF inh conf: -9.4; AlphaScreen intf2: 4.1

What do the screens show for `CC(=O)Nc1cc(C2CC2)nn1-c1nc(C(C)C)cc(=O)[nH]1`?
MITF primary: 16.9; TEAD-YAP inh: 22.1; FBW7 activator: -1.2; GPR151 activ: -0.9

What do the screens show for `COc1ccc(OC)c(C2C(C#N)=C(N)Oc3c2c(=O)[nH]c2ccccc32)c1` (stereo unspecified)?
MITF primary: 1.5; TEAD-YAP inh: -4.7; FBW7 activator: 0.2; GPR151 activ: 0.3

How did CCOC(=O)N1CCN(C(=O)CN(c2ccc(C)cc2)S(=O)(=O)c2ccc(OC)cc2)CC1 do in these assays?
MITF primary: 11.3; TEAD-YAP inh: -9.3; FBW7 activator: 0.0; GPR151 activ: 0.9

What do the screens show for `COc1ccc(/C=C2\N=C(c3ccc(C)cc3)NC2=O)cc1`?
MITF primary: 6.1; TEAD-YAP inh: 14.3; FBW7 activator: 1.4; GPR151 activ: 0.5

What do the screens show for `CCS(=O)(=O)N1CCN(Cc2cc(OC)c(OC)c(OC)c2)CC1`?
MITF primary: 51.8*; TEAD-YAP inh: 4.3; FBW7 activator: 0.0; GPR151 activ: 1.8; MITF inh conf: 7.0; AlphaScreen intf2: 14.0

What do the screens show for `Cc1ncc(CO)c(/C=N/NC(=O)c2ccc(Cl)cc2O)c1O`?
MITF primary: 60.2*; TEAD-YAP inh: -1.8; FBW7 activator: 0.0; GPR151 activ: 0.9; MITF inh conf: 9.2; AlphaScreen intf2: 31.9*

How did N#CC1=C(N)Oc2cc(N)ccc2C1c1cccnc1 (stereo unspecified) do in these assays?
MITF primary: -5.4; TEAD-YAP inh: 2.8; FBW7 activator: -0.3; GPR151 activ: 0.4

What do the screens show for `COc1ccc(CN2CCC(N3CCN(c4ccccc4)CC3)CC2)c(OC)c1`?
MITF primary: 59.9*; TEAD-YAP inh: 17.8; FBW7 activator: -0.1; GPR151 activ: -0.7; MITF inh conf: -9.1; AlphaScreen intf2: -1.1

Results for O=C1Nc2ccccc2/C1=C/c1nc2ccccc2c(=O)n1-c1cccc([N+](=O)[O-])c1 ?
MITF primary: 8.6; TEAD-YAP inh: 17.1; FBW7 activator: -0.3; GPR151 activ: 0.6

Results for COc1ccc(C(=O)Nc2ccccc2)cc1S(=O)(=O)Nc1cc(C)on1 ?
MITF primary: 69.3*; TEAD-YAP inh: -2.4; FBW7 activator: -0.1; GPR151 activ: 1.1; MITF inh conf: 3.1; AlphaScreen intf2: 13.9

Results for COc1ccc(C2(NC(=O)C3CCN(S(C)(=O)=O)CC3)CCCCC2)cc1 ?
MITF primary: -0.7; TEAD-YAP inh: -11.0; FBW7 activator: -0.1; GPR151 activ: 3.4

How did CN(CCc1ccccn1)Cc1ccccc1C(F)(F)F do in these assays?
MITF primary: 34.7; TEAD-YAP inh: -2.0; FBW7 activator: 0.5; GPR151 activ: -1.1

Results for O=C(Nc1ccc2ncccc2c1)c1ccco1 ?
MITF primary: -7.6; TEAD-YAP inh: -52.6; FBW7 activator: -0.1; GPR151 activ: -0.6

What do the screens show for `COc1ccc(-c2cc(C3CC3)nc(SCC(N)=O)c2C#N)cc1`?
MITF primary: 51.5*; TEAD-YAP inh: 13.9; FBW7 activator: -0.2; GPR151 activ: -0.8; MITF inh conf: -3.6; AlphaScreen intf2: -5.1

What do the screens show for `O=[N+]([O-])c1ccccc1CN1CCC(N2CCCC2)CC1`?
MITF primary: 57.0*; TEAD-YAP inh: -10.3; FBW7 activator: -0.1; GPR151 activ: 0.0; MITF inh conf: 9.7; AlphaScreen intf2: 1.9

How did COc1ccc2c(c1OC)C(=O)N(c1ccc(OCc3ccccc3)cc1)C2 do in these assays?
MITF primary: 11.3; TEAD-YAP inh: 13.3; FBW7 activator: 0.8; GPR151 activ: 1.1

Results for COc1cc(OC)cc(C(=O)Oc2ccc3c(c2)C(C)=CC(C)(C)N3)c1 ?
MITF primary: -11.3; TEAD-YAP inh: -17.2; FBW7 activator: -0.3; GPR151 activ: 0.7

Results for COc1cc(CN2CCN(Cc3ccccc3C(F)(F)F)CC2)cc(OC)c1OC ?
MITF primary: 72.8*; TEAD-YAP inh: 3.1; FBW7 activator: -0.2; GPR151 activ: 0.6; MITF inh conf: 6.1; AlphaScreen intf2: 13.1

How did COc1cccc(OC)c1OCCN(C)C do in these assays?
MITF primary: 58.7*; TEAD-YAP inh: 5.3; FBW7 activator: 0.0; GPR151 activ: -0.5; MITF inh conf: 21.8; AlphaScreen intf2: -6.6

How did CC(C)c1ccc(OCCCCN2CCNCC2)cc1 do in these assays?
MITF primary: 61.9*; TEAD-YAP inh: 11.4; FBW7 activator: -0.3; GPR151 activ: -1.7; MITF inh conf: -2.2; AlphaScreen intf2: 11.5

How did Cc1cc(-c2cnc(C)nc2C2CCCN(Cc3cccnc3)C2)on1 (stereo unspecified) do in these assays?
MITF primary: 53.0*; TEAD-YAP inh: 4.3; FBW7 activator: -0.1; GPR151 activ: 1.0; MITF inh conf: 9.2; AlphaScreen intf2: 9.1

What do the screens show for `COc1ccc(NC(=O)c2c(OC)cccc2OC)cc1OC`?
MITF primary: 6.2; TEAD-YAP inh: 2.2; FBW7 activator: 0.5; GPR151 activ: -0.7

What do the screens show for `CCCS(=O)(=O)N1CCN(C(C)CC)CC1` (stereo unspecified)?
MITF primary: 51.8*; TEAD-YAP inh: -2.5; FBW7 activator: -0.1; GPR151 activ: 2.3; MITF inh conf: -2.6; AlphaScreen intf2: 12.7

What do the screens show for `COc1cc(/C=C/C(=O)c2ccc(F)cc2)cc(OC)c1OC`?
MITF primary: 1.9; TEAD-YAP inh: 25.5; FBW7 activator: -0.1; GPR151 activ: 3.7

Bioassay records: PubChem BioAssay, The Scripps Research Institute Molecular Screening Center
